Counter-ions that a name gives are not always drawn.
System: U-2932
Experiment: growth inhibition by drug alone (1 - RLU/untreated control) (fraction); higher = stronger inhibition
Settings: 177Lu-lilotomab satetraxetan 0 ug/ml
Description: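 U-2932 ABC-DLBCL cells were pretreated or not for 18 h with 1 ug/ml 177Lu-lilotomab satetraxetan (600 MBq/mg), washed and seeded (3000 cells/well) on 384-well plates pre-printed with the Selleck Cambridge Cancer Compound library. Viability was read by RealTime-Glo luminescence on days 3-6 after seeding. Effect = 1 - RLU/mean RLU of the 48 untreated no-drug control wells per plate; Bliss score = (M-E)/(1-Fa), with E the expected Bliss-additive effect.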

| Compound | growth inhibition by drug alone (10 nM, time (day): 3) | growth inhibition by drug alone (10 nM, time (day): 4) | growth inhibition by drug alone (10 nM, time (day): 5) | growth inhibition by drug alone (10 nM, time (day): 6) | growth inhibition by drug alone (1000 nM, time (day): 3) | growth inhibition by drug alone (1000 nM, time (day): 4) | growth inhibition by drug alone (1000 nM, time (day): 5) | growth inhibition by drug alone (1000 nM, time (day): 6) |
| --- | --- | --- | --- | --- | --- | --- | --- | --- |
| Nc1nc(Cl)nc2c1ncn2[C@@H]1O[C@H](CO)[C@@H](O)[C@@H]1F [Clofarabine] | 0.0673 | 0.0292 | -0.0979 | -0.0594 | 0.929 | 0.958 | 0.972 | 0.979 |
| Cc1ccc(-c2csc3ncnc(SCCC(=O)O)c23)cc1 | 0.0174 | -0.014 | -0.0343 | -0.0333 | -0.00216 | -0.0356 | -0.0409 | 0.0278 |
| Oc1nc(-c2ccc(C(F)(F)F)cc2)nc2c1CSCC2 | 0.0264 | 0.0499 | -0.0107 | -0.0367 | 0.0107 | 0.081 | 0.0386 | -0.0985 |
| CC/C(=C(\c1ccccc1)c1ccc(OCCN(C)C)cc1)c1ccccc1 [Tamoxifen Citrate (Nolvadex)] | 0.0699 | 0.0582 | -0.0313 | -0.0576 | 0.106 | 0.0715 | -0.0226 | 0.0641 |
| CC[C@@]1(O)C(=O)OCc2c1cc1n(c2=O)Cc2cc3c(CN(C)C)c(O)ccc3nc2-1 [Topotecan HCl] | 0.427 | 0.494 | 0.544 | 0.586 | 0.952 | 0.969 | 0.977 | 0.981 |

— the supplement of paper PMC6897291
